The results in this text go back to PubChem BioAssay (NCI).

Some test systems named below: NCI-H23 lung; NCI-H226 lung; NCI-H322M lung; NCI-H460 lung; HOP-92 NSCLC; NCI-H522 lung; A549/ATCC NSCLC; 786-0 renal; COLO 205 colon; DU-145 prostate; K-562 leukemia; MALME-3M melanoma; MDA-MB-231 breast; RXF 393 renal; SF-268 CNS; SF-295 CNS; SF-539 CNS; UACC-257 melanoma; M14 melanoma; HOP-62 NSCLC.
What all share (experiment): NCI-60 one-dose screen, 48 h (100 = growth as untreated, 0 = no growth, -100 = all killed)
Conditions in all cases: 10 µM unless noted

Structures are written as SMILES. The panel holds about 83,000 compounds, 20% with a hit somewhere; the sample as a whole holds those more often.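 Note: values are percent growth. 100 is the growth of untreated cells, values between 100 and 0 indicate rising inhibition; between -100 and 0 indicates cell death.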 Values without a mark were called inactive. Calls of active or inactive are those of the source. The calls were made as follows: active = growth percent below 10; inactive = the rest.

`CCCCCCC(CCCC)COC(=O)c1ccc(Cl)cc1` (stereo not drawn): the growth was 110% with NCI-H23 lung; 92.8% in the test on NCI-H226 lung; 111% in the test on NCI-H322M lung; 102% in the test on NCI-H460 lung; 89.5% with HOP-92 NSCLC; 105% with NCI-H522 lung. In addition, the growth in the test on A549/ATCC NSCLC is 117%; in the test on 786-0 renal it was 103%; in the test on COLO 205 colon, 108%; in the test on DU-145 prostate, 105%; in the test with K-562 leukemia, 104%; in the test on MALME-3M melanoma, 111%. Further, the growth is 106% with MDA-MB-231 breast; 105% with RXF 393 renal; 102% in the test with SF-268 CNS; 102% with SF-295 CNS; 106% in the test on SF-539 CNS; 112% in the test on UACC-257 melanoma. Further, in the test on M14 melanoma, the growth is 104%.
On to `O=C(N/N=C/c1ccc(O)cc1O)c1ccc(Nc2ccnc(C(F)(F)F)c2)cc1`, for which the growth in the test with NCI-H23 lung is 52.4%; in the test on NCI-H226 lung, 16.8%; with NCI-H322M lung it was -3.47% (active); with NCI-H460 lung, 24.6%; in the test on HOP-92 NSCLC it was 40.9%; in the test with NCI-H522 lung it was 44.2%. In addition, the growth is 80.6% in the test with A549/ATCC NSCLC; 33.7% with 786-0 renal; 9.64% (active) with COLO 205 colon; 53.5% with DU-145 prostate; 74.9% with K-562 leukemia; 46.6% in the test with MALME-3M melanoma. The growth in the test with MDA-MB-231 breast is 46.1%; in the test on RXF 393 renal, 95.3%; in the test with SF-268 CNS, 41.1%; in the test with SF-295 CNS, 47.8%; in the test with SF-539 CNS, 27.6%; with UACC-257 melanoma, 44.6%. For the same molecule, the growth in the test on M14 melanoma is 36.1%.
On to `N#Cc1c(-c2ccccc2)cc(-c2ccccc2)n(CCCC(=O)NO)c1=O`, for which the growth with NCI-H23 lung was 31.2%; in the test with NCI-H226 lung it was 13%; in the test on NCI-H322M lung it was 35.3%; in the test with NCI-H460 lung it was 8.19% (active); in the test with HOP-92 NSCLC it was 30.4%; in the test on NCI-H522 lung, 21.8%. In addition, the growth in the test on A549/ATCC NSCLC is 22.8%; in the test with 786-0 renal, 17.7%; in the test on COLO 205 colon, 18.3%; in the test with DU-145 prostate it was 26.1%; with K-562 leukemia it was 7.36% (active); in the test on MALME-3M melanoma, 11.1%. Besides, the growth with MDA-MB-231 breast was 35.1%; in the test with RXF 393 renal it was -1.83% (active); with SF-268 CNS, 37.3%; in the test on SF-295 CNS, 13.8%; with SF-539 CNS, 20.6%; in the test with UACC-257 melanoma, 37.6%. In the test on M14 melanoma, the growth is 18.6%.
Take `COc1cccc2c(N=NC(=O)c3ccc(S(N)(=O)=O)cc3)c(O)[nH]c12`: the growth was 99.4% in the test on NCI-H23 lung; 95.8% in the test on NCI-H226 lung; 99.7% in the test with NCI-H322M lung; 104% with NCI-H460 lung; 118% with HOP-92 NSCLC; 87.1% in the test on NCI-H522 lung. For the same molecule, the growth was 95.5% with A549/ATCC NSCLC; 95.6% with 786-0 renal; 109% in the test with COLO 205 colon; 115% with DU-145 prostate; 98.5% in the test with K-562 leukemia; 103% with MALME-3M melanoma. The growth in the test on MDA-MB-231 breast was 102%; with RXF 393 renal, 106%; in the test on SF-268 CNS, 106%; in the test with SF-295 CNS it was 102%; in the test on SF-539 CNS, 102%; with UACC-257 melanoma, 107%.
Consider `S=c1[nH]c2cc(Cl)ccc2o1`, for which the growth with NCI-H23 lung was 104%; in the test on NCI-H226 lung it was 104%; in the test with NCI-H322M lung, 107%; in the test on NCI-H460 lung, 100%; with HOP-92 NSCLC it was 82.6%; in the test on NCI-H522 lung, 102%. Also, the growth in the test with 786-0 renal was 92.7%; in the test on COLO 205 colon, 110%; with DU-145 prostate, 102%; with K-562 leukemia, 90.7%; in the test on MALME-3M melanoma, 102%; with MDA-MB-231 breast, 89%. Further, the growth was 104% with RXF 393 renal; 105% in the test on SF-268 CNS; 99.2% with SF-295 CNS; 106% in the test with SF-539 CNS; 113% in the test with UACC-257 melanoma.
As for `N=c1c2c(=N)n3c(nc2nc2n1-c1ccccc1Sc1ccccc1-2)sc1cc(Cl)ccc13`, the growth with NCI-H23 lung was 7.38% (active); with NCI-H226 lung, 32.9%; with NCI-H322M lung it was 47.1%; in the test on HOP-62 NSCLC, 76.8%; in the test on NCI-H460 lung it was 13.8%; in the test on HOP-92 NSCLC it was -14.1% (active). The growth is 4.09% (active) with NCI-H522 lung; 30% with 786-0 renal; 44.8% in the test with COLO 205 colon; 32.4% with DU-145 prostate; 34.9% in the test on K-562 leukemia; 12.7% in the test with MALME-3M melanoma. For the same molecule, the growth in the test on MDA-MB-231 breast is 32.1%; in the test on RXF 393 renal, 26.5%; in the test on SF-268 CNS it was 38.3%; with SF-295 CNS, 12.8%; in the test on SF-539 CNS, 55.4%; in the test with UACC-257 melanoma it was -5.42% (active). Besides, the growth in the test on M14 melanoma is 28.8%.
For the molecule `COc1ccc(/C=C/C(=O)c2cc3c(N)c(C(=O)Nc4ccc(OC)cc4)sc3nc2C)cc1`, the growth with NCI-H23 lung was 32.7%; with NCI-H226 lung, 49.4%; with NCI-H322M lung it was 36.4%; in the test on NCI-H460 lung it was -6.51% (active); with HOP-92 NSCLC, 97.7%; with NCI-H522 lung, -29.6% (active). Moreover, the growth with A549/ATCC NSCLC was 13.5%; with 786-0 renal it was 27.7%; in the test on COLO 205 colon it was -47.7% (active); in the test with DU-145 prostate it was 17.5%; with K-562 leukemia, 17.9%; in the test on MALME-3M melanoma, 49.1%. Besides, the growth is 24.7% in the test on MDA-MB-231 breast; -14.4% (active) in the test with RXF 393 renal; 39.5% with SF-268 CNS; 11.6% with SF-295 CNS; -25.5% (active) with SF-539 CNS; 55.3% with UACC-257 melanoma. The growth with M14 melanoma is 10.2%.
With `C[N+](C)(C/C=C/c1ccccc1)Cc1ccccc1`, the growth in the test with NCI-H23 lung was 85.2%; with NCI-H226 lung it was 93.1%; in the test with NCI-H322M lung, 89.7%; with HOP-62 NSCLC, 96.7%; in the test with NCI-H460 lung, 102%; in the test with HOP-92 NSCLC it was 104%. Also, the growth in the test with NCI-H522 lung was 90.7%; in the test on 786-0 renal it was 99.1%; in the test with DU-145 prostate, 102%; with K-562 leukemia it was 110%; in the test with MALME-3M melanoma, 86.8%; in the test on MDA-MB-231 breast, 102%. Further, the growth in the test on RXF 393 renal was 99.2%; in the test with SF-268 CNS it was 90.3%; in the test on SF-295 CNS it was 93.5%; with SF-539 CNS, 93.9%; in the test on UACC-257 melanoma, 97.7%; in the test on M14 melanoma it was 85.6%.
